This is a sample that favours compounds with a hit; in the whole collection about 1.2% have one here.
Sa RN4220 lethal = growth inhibition of S. aureus RN4220, primary screen, OD600 | 16 h | inhibition, % (concentration not given with the values) | 330,000 tested, 0.33% active | AID 1259311, 2017; in the data active = inhibition above about 85%
PriA SSB inh = inhibitors of Klebsiella pneumoniae PriA binding to SSB C-terminal tail, primary screen, biochemical, AlphaScreen; PriA–SSB C-terminal tail interaction (Klebsiella pneumoniae); AlphaScreen SSBct-PriA binding, biotinylated peptide; inhibition, % at 33 µM; 430,000 tested, 0.6% active; in the data active = inhibition mostly above about 37%, no sharp cut-off; inactive = mostly below about 20%
ugtP null kill = growth inhibition of ugtP-null S. aureus, primary screen, RN4220 ugtP deletion, OD600. growth inhibition, % (concentration not given with the values). 330,000 tested, 0.54% active. 16 h; in the data active = growth inhibition above about 68%
MazEF act = activators of E. coli MazEF toxin-antitoxin RNase, primary screen, biochemical, fluorescence, uHTS | Endoribonuclease toxin MazF (Escherichia coli (strain K12)), P0AE70 | FAM/BHQ RNA-DNA oligo cleavage fluorescence, 5 h | activation, % at 20 µM | 350,000 tested, 0.32% active | AID 504720, 2011; in the data active = activation above about 50%
Target sequence (P0AE70 whole entry, looked up): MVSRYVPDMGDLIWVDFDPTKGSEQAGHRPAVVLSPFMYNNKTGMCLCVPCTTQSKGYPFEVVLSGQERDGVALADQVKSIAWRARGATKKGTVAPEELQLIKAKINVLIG
BJeLR viability = MLPCN primary cell-based screen for lethality selective to Ras in HRASV12 cells | BJeLR (HRASV12) viability, CellTiter-Glo ATP luminescence, 48 h | inhibition, % (concentration not given with the values) | AID 1554, 2009 | 300,000 tested, 0.17% active; in the data active = inhibition above about 50%
Hits are given with their value; – = inactive; · = no result shown; + = active, no number.

SMILES	Sa RN4220 lethal	PriA SSB inh	ugtP null kill	MazEF act	BJeLR viability
CCCCC(=O)OCC(=O)C1(O)Cc2c(O)c3c(c(O)c2C(OC2CC(NC(=O)C(F)(F)F)C(O)C(C)O2)C1)C(=O)c1c(OC)cccc1C3=O (stereo unspecified)	·	–	·	–	·
C[C@@H]1CN(c2c(F)c(F)c3c(=O)c(C(=O)O)cn(C4CC4)c3c2F)C[C@H](C)N1	96	–	97	–	–
COc1cc(/C=N/n2c(-c3cc(C)[nH]n3)n[nH]c2=S)cc(OC)c1O	·	·	·	–	–
CS(=O)(=O)N(CC(=O)N1CCCCC1)Cc1ccccc1	·	59.1	·	–	–
COc1cc(/C=C/c2ccc3cccc(O)c3n2)cc(OC)c1OC	–	–	–	–	56.0
COc1ccc(-c2ccc(/C=C3/C(=N)N4C=CSC4=NC3=O)o2)c([N+](=O)[O-])c1	–	–	94	445	–
CCN(CC)c1nc2ccccc2n(Cc2cccc(OC)c2)c1=O	–	–	91	–	–
CCSc1ccc(CC(=O)Nc2nccs2)cc1	·	–	·	·	·
O=C(CN1C(=O)COc2ccccc21)Nc1ccc(Cl)cc1	·	52	·	·	·
N#Cc1ccc(NCCc2ccccn2)c([N+](=O)[O-])c1	–	–	–	–	–
C/C(=N\NC(=O)CNc1cccc(Cl)c1C)C1CC1	·	·	·	–	–
O=[N+]([O-])c1ccc(NN=Cc2c[nH]c3ccccc23)c(S(=O)(=O)Nc2ccc(Cl)cc2)c1	–	–	99	·	·
COC(=O)C1=C(C)N(Cc2ccccc2)C(=NCCc2c[nH]c3ccccc23)N[C@H]1c1ccccc1	·	47	·	–	·
N#CC(C#N)=NNc1ccc(-n2ccc(C(F)(F)F)n2)cc1	·	–	·	–	59
Cc1ccc(-c2csc3nnc(SCc4ccc5c(c4)OCO5)n23)cc1	·	–	·	·	·
N#CC(C#N)=C(/C=C/c1ccccc1)C1CC1	·	–	·	·	·
O=C(O)c1cccc(-c2ccc(/C=c3/sc4nc5ccccc5n4c3=O)o2)c1	·	·	·	580.8	–
CCOc1ccccc1Nc1nc2ccccc2[nH]1	–	–	–	–	–
C#CC[N+]1(CC#Cc2ccccc2)CCCCC1	–	–	–	–	–
CCOC(=O)c1ccc(NC(=O)CSc2nccn2-c2ccc(OC)cc2OC)cc1	·	–	·	·	·
COc1ccc(C2=NN(C(=O)CSc3c(C)[nH]c4ccccc34)C(c3ccc(F)cc3)C2)cc1 (stereo unspecified)	·	–	·	·	·
COc1ccc(-c2c(-c3ccccc3OC)oc3ccccc23)cc1F	–	–	89	–	·
N#C/C(C(=O)Oc1ccccc1)=C1\C=Cc2ccccc2N1	–	·	–	50	–
S=C(NCc1ccccc1)N/N=C/c1ccccn1	·	–	·	·	·
COC(=O)Nc1ccc2c(c1)CC(=O)N2C	·	–	·	·	·
SMILES	Sa RN4220 lethal	PriA SSB inh	ugtP null kill	MazEF act	BJeLR viability
Cc1ccc(-c2ccccc2NC(=O)CCl)o1	–	–	–	–	–
O=C(O)c1ccnc(C(=O)O)c1	–	57	–	–	–
COc1cccc(C(=O)CC(=O)C(=O)Nc2ccc(C)cc2Cl)c1	–	–	86.9	–	–
CCN(CC)S(=O)(=O)c1ccc(Cl)c(C(=O)Nc2ccc(Cl)cc2[N+](=O)[O-])c1	–	43	–	–	–
CS(=O)(=O)N(CC(=O)N1CCN(Cc2ccccc2)CC1)c1ccccc1F	·	52.2	·	–	–
O=[N+]([O-])c1ccc(NC(=S)NCCc2ccc(Cl)cc2)cc1	101	–	100	–	–
COC(=O)c1sc(-c2ccccc2)cc1NC(=O)CCS(=O)(=O)c1ccccc1	·	–	·	·	·
O=C(NCCCn1ccnc1)Nc1ccc(F)c(Cl)c1	·	–	·	·	·
CCN(CC)S(=O)(=O)c1ccc(NN=Cc2ccc(O)cc2O)nc1	–	–	–	·	·
CN1C(=O)c2cccc(NC(=O)C3CCCCC3)c2C1=O	–	–	–	–	–
Cc1ccc(Cn2ncn3c(cc4ccccc43)c2=O)cc1	–	–	93	–	–
O=C(C#Cc1cccc([N+](=O)[O-])c1)c1ccccc1	–	·	97.5	·	–
O=C(NC1CCCN(c2ccc(C(F)(F)F)cn2)C1)c1cc(Cl)ccc1F (stereo unspecified)	–	–	–	–	–
CC1(C)CC(=O)C/C(=N\NC(=O)C2CC23CCC3)C1 (stereo unspecified)	·	·	·	–	–
O=c1[nH]cc(I)c2cccnc12	·	–	·	·	·
O=C(Nc1nnc(Cc2cccs2)o1)c1ccccc1	·	–	·	·	·
COc1cccc(CN(C)CC(=O)Nc2cc(S(=O)(=O)N3CCCC3)ccc2Cl)c1OC	–	42.1	–	–	·
O=C(Nc1nc(-c2ccccn2)cs1)c1ccc(Cl)c([N+](=O)[O-])c1	·	–	·	·	·
CCOc1ccc(NC=CC(=O)c2ccc(C)cc2)c([N+](=O)[O-])c1	·	–	·	·	·
C=C(C)C(=O)Nc1cccc(C2=NOC3(C2)C[C@@H](C(N)=O)N(C(=O)CCCCC)C3)c1 (stereo partly specified)	·	61	·	–	–
CC(C)OC(=O)c1nn2c(C(F)(F)F)cc(-c3ccc(Br)o3)nc2c1Br	–	–	–	350.7	–
Cc1cc(NC(=O)c2cccc3ccccc23)n(-c2nc3c(cnn3-c3ccc(F)cc3)c(=O)[nH]2)n1	·	43.0	·	·	·
CCc1ccc2nc(N(CCCN(C)C)C(=O)c3ccc(S(=O)(=O)N4CCCc5ccccc54)cc3)sc2c1	·	–	·	–	–
C/C(=N\Nc1ccc2nncn2n1)c1ccccn1	·	·	·	–	62
c1ccc(OCCCc2nc(-c3ccncc3)no2)cc1	–	–	–	–	–
SMILES	Sa RN4220 lethal	PriA SSB inh	ugtP null kill	MazEF act	BJeLR viability
COc1ccc(-c2nnc(NC(=O)c3ccc(S(=O)(=O)N(C)CC4CCCO4)cc3)o2)c(OC)c1 (stereo unspecified)	–	–	100.5	–	–
O=[N+]([O-])c1cc(F)cc2cccnc12	·	54.7	·	·	·
C=CCOC(Cn1ccnc1)c1ccc(Cl)cc1Cl (stereo unspecified)	–	–	–	–	·
COc1cc(CNCc2ccc(C(=O)O)cc2)ccc1OCc1ccc(F)cc1	–	–	–	–	–
O=C(NCC(=O)N1CCOCC1)OCc1ccccc1	–	–	–	–	–
Fc1ccc(-n2ncc3c(=S)nc[nH]c32)cc1	·	–	·	·	·
CC(=O)Nc1ccc(C(=O)CSc2cc(C)c3cccc(C)c3n2)cc1	–	–	–	77.7	–
NS(=O)(=O)c1ccc(NC(=O)Nc2cccc3ccccc23)cc1	–	–	–	–	–
O=C1NC(=S)S/C1=C/c1ccc(OC(=O)c2ccco2)cc1	·	–	·	74	–
CCCCn1c(O)c(C(CC)=Nc2ccc(OC)cc2OC)c(=O)[nH]c1=O	–	–	–	–	–
Cc1cccc(-n2c(C)cc(C=C3C(=O)c4ccccc4C3=O)c2C)c1	–	–	–	597	–
